# The sample as a whole holds a higher share of hits than the screen did.
# ERG Ets-DNA blk – inhibitors of human ERG Ets domain-DNA interaction; P11308; 370,000 tested, 0.028% active; Potency, µM (top dose mostly 76.9 µM), without a hit: top-dose FP activity, negative = inhibition, most hits filed as inhibitors; fluorescence polarization, His-ERG Ets domain / labelled DNA; active = well fitted inhibition curve with a large enough effect in the polarisation, with a control signal flat; inconclusive = small, poorly fitted or top-dose-only effect, or effect the other way, or a change in a side signal; inactive = no such curve, though single readings can be large or run the other way; the % refers to the polarisation;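 also: polarization taken with two DNA probes labelled with fluorescein and Texas red; potency is read from the fitted curve at half-maximal effect; % of control where 0% means no effect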
#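 His-tagged ERG Ets domain (1 uM in the protein solution; 300mM KCl, 50mM Tris-HCl, 1mM EDTA, 1mM DTT, pH 7.5) received compound, then a probe mix of 5 nM fluorescein-DNA and 100nM Texas-615-DNA. Fluorescence polarization was read for both dyes.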
# Giardia kill – kills Giardia lamblia; AID 540267; Giardia lamblia trophozoite viability; activity change, % at 7.66 µM, hits read low; 340,000 tested, 0.15% active; in the data active = activity change below about -80%; inconclusive = between about -30% and that limit;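 also: parasites exposed to compound for two days anaerobically before the ATP read; % is scaled to controls: 0 for no effect and ±100 for the full control effect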
#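 ATP-content bioluminescence gauges trophozoite survival. Cells (100/well) receive compound and incubate anaerobically for 48 hrs at 37 deg C; detection reagent follows for 15-30 min at room temperature.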
# Gal4-VP16 FLuc – Gal4-VP16 reporter inhibition counter-screen | Drosophila S2 Gal4-VP16 UAS-luciferase, luminescence, 20 h | Potency, µM (highest dose often 53.6 µM), without a hit: top-dose activity, negative = inhibition, most hits filed as inhibitors | 310,000 tested, 3.5% active | AID 2546;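 also: Gal4-VP16 expression switched on by copper sulfate through the metallothionein promoter; potency is read from the fitted curve at half-maximal effect; % is scaled to controls: 0 for no effect and ±100 for the full control effect; nearly all actives have a fitted effect of over 50% in size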
# RORgamma inh – ROR gamma (mouse) transcription inhibition | Drosophila S2 Gal4-RORgamma UAS-luciferase reporter, 20 h | Potency, µM (top dose mostly 53.6 µM), inactives show at the top dose activity change, negative = inhibition, most hits filed as inhibitors | 310,000 tested, 5.4% active | AID 2551; also: potency is read from the fitted curve at half-maximal effect; % is scaled to controls: 0 for no effect and ±100 for the full control effect; nearly all actives have a fitted effect of over 60% in size
# Target sequence (P51450 whole entry, looked up, the tested form may be a part): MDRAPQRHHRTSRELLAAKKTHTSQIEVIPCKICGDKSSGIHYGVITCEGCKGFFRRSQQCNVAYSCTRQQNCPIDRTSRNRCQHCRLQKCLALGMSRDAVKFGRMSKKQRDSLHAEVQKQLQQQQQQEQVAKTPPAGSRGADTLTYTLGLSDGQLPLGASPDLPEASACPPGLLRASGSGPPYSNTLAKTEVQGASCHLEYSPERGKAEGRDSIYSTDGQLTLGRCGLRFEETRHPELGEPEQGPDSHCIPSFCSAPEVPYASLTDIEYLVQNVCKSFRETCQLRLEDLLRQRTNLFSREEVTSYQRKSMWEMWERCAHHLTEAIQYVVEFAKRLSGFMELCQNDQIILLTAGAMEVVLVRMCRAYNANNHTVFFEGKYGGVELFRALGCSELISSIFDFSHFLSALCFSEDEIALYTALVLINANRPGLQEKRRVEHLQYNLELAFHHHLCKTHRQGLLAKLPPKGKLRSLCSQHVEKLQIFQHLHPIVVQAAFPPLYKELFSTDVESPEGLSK
#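 Drosophila Schneider cells stably carrying a metallothionein-driven Gal4 DBD–ROR gamma fusion and a UAS-Photinus luciferase reporter were exposed to compound for 1 hr, then induced with copper sulfate (700 uM final) for 20 hr at ambient temperature before luminescence reading.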
# a7 integrin act – activates integrin-mediated alleviation for muscular dystrophy; alpha7betagal myoblasts, beta-gal FDG fluorescence, 48 h; 350,000 tested, 0.064% active; Potency, µM (top dose mostly 38.3 µM), inactives show at the highest dose activation, hits mostly activators;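 also: potency is read from the fitted curve at half-maximal effect; 100% = response of the positive control SU9516; nearly all actives have a fitted effect of over 60% in size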
#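 Alpha7betagal+/- myoblasts (passage 13) were plated 16-24 hr, then exposed to compounds (1:260 dilution of DMSO stock) for 48 hours at 37C. After MPER lysis, β-galactosidase reporter activity was read as FDG fluorescence (ex 480/em 540) after 30 minutes.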
# * hit, by the source's call; ? = inconclusive; nt = not tested or not shown; ! = a repeat was not active; [ ] = remark or other dose. Unless noted, calls follow the shape of the dose curve; as a rule, active = well fitted curve in the direction sought with a large enough effect; inconclusive = small, poorly fitted or top-dose-only effect, or another doubt; inactive = no such curve, though single readings can be large; an effect the other way counts as inactive or inconclusive.
SMILES,ERG Ets-DNA blk,Giardia kill,Gal4-VP16 FLuc,RORgamma inh,a7 integrin act
CCc1c(-c2ccccc2)nc2ccccc2c1C(=O)NC(C)c1ccccc1 (centres undefined),0%,nt,nt,nt,nt
CN(C)/N=C/c1c(O)ccc2ccccc12,7%,-2,3%,-2%,-31%
O=C1/C(=C/c2cccnc2)CC/C1=C\c1cccnc1,-7%,-24,-18%,1%,-19%
CCN(CC(=O)Nc1ccc(OC)cc1)C(=O)Cc1ccc(OC)c(S(=O)(=O)N2CCOCC2)c1,6%,-16,nt,nt,0%
O=[N+]([O-])c1cccc(/C=C/C=N/Nc2nc(N3CCCCC3)nc(N3CCCCC3)n2)c1,-9%,1,-1%,7.9µM*,-20%
CCOc1ccc(S(=O)(=O)N(CC)CC)cc1NS(=O)(=O)c1ccc(F)c(F)c1F,-3%,-19,-13%,40%,31%
C[C@@H](c1ccccc1)N1C(=O)[C@H]2[C@H]3[C@H](O)[C@H](O)C/C(=N/OCc4ccccc4)[C@@H]3CC[C@@H]2C1=O,nt,nt,-4%[10 µM],15%[10 µM],nt
NC(=O)CCCc1nc(-c2ccccc2)no1,-1%,1,-14%,-1%,3%
CCc1ccccc1NC(=S)N1CCN(c2cccc(OC)c2)CC1,6%,-28,?,10µM*,-9%
O=C(Nc1nnc(-c2ccc3c(c2)CCCC3)o1)c1ccccc1,9%,-20,0.1µM*,0.28µM*,-32%
C=CCn1c(O)c(N=NC(=O)OCC)c2ccccc21,7%,-14,?,5%,19%
COc1ccc(NCC(=O)N/N=C/c2ccc3c(c2)OCCO3)cc1,9%,17,-6%,0.13µM*,2%
COc1cc(OC)c(NC(=O)c2c(N3CCCC3=O)c3cc(C)ccc3n2C)cc1Cl,-1%,nt,nt,nt,nt
CC(=O)Nc1ccc(NC(=S)Nc2ccccc2)cc1,0%,0,-12%,-26%,19%
CS/C(N)=N/N=C/c1cc(Br)cc(Br)c1O,-2%,10,2.5µM*,0.63µM*,0%
O=C(CN1CCOCC1)NNc1nc(-c2ccccc2)c2cc(Br)ccc2n1,2%,-6,-12%[10 µM],8.9µM*,-27%
N/C(Cn1nnc(-c2ccccc2)n1)=N\O,-11%,-10,-1%,-28%,5%
C/C(=C\C[Si](C)(C)C)CC[C@H](O)C1=CCCCC1=O,nt,nt,2%,12%,nt
CCc1ccc(CNC(=O)Cn2nc(C)n3c(cc4cc(C)ccc43)c2=O)cc1,1%,nt,nt,nt,nt
C#CCN1c2ccccc2Sc2cccnc21,3%,-18,0%,-2%,-37%
O=C(O)C1CC(=O)N(c2ccc(OCc3ccccc3Cl)cc2)C1 (centres undefined),1%,2,?,14µM*,-22%
Cc1ccc(-n2c(=O)c3oc4ccccc4c3n(Cc3cccc(F)c3)c2=O)cc1C,0%,nt,nt,nt,nt
COc1ccccc1NC(=S)N/N=C/c1cccc(C)c1,-7%,11,1.3µM*,0.89µM*,1%
COc1cc(N/N=C/c2ccccc2O)ncn1,11%,6,7.1µM*,7.1µM*,10%
O=C(Nc1nnc2n1CCS2)c1cc(C(F)(F)F)cc(C(F)(F)F)c1,-1%,nt,nt,nt,nt
SMILES,ERG Ets-DNA blk,Giardia kill,Gal4-VP16 FLuc,RORgamma inh,a7 integrin act
COC(=O)CC1=COC2OCC3=CC[C@@H]1C32 (some centres undefined),nt,nt,-1%[10 µM],-9%[10 µM],nt
CCOC(=O)c1cnc(-n2nc(C)cc2C)nc1N(CC)CC,-10%,2,4.5µM*,1µM*,-18%
Fc1cccc2sc(Nc3nc4cc5c(cc4s3)OCO5)nc12,-6%,-10,7.1µM*,6.3µM*,-20%
C[C@H]1[C@H](NC(=O)C(=NOC(C)(C)C(=O)O)c2csc(N)n2)C(=O)N1S(=O)(=O)O,-15%,7,nt,nt,nt
COc1cnc(-c2ccccn2)nc1Oc1ccc(Cl)cc1,-3%,-3,8.9µM*,3.5µM*,-3%[7.66 µM]
S=C(NCCN1CCOCC1)Nc1cccc2ccccc12,2%,-26,?,?,-34%
O=C(NC(=S)Nc1ccc(Br)c(Cl)c1)C1CC1,-4%,-22,7.9µM*,4.5µM*,-35%
CC(C)CCNC(=O)CSc1nc2ccccc2nc1Cc1ccccc1,-1%,nt,nt,nt,nt
CCOc1ccc(Nc2c(S(=O)(=O)c3ccc(Cl)cc3)cnc3ccc(OC)cc23)cc1,0%,nt,nt,nt,nt
CCCC(=O)NC(=S)Nc1ccccc1C(=O)OC,4%,31,?,16µM*,31%
Clc1ccc(Cn2c(CN3CCCC3)nc3ccccc32)cc1,nt,nt,7.1µM*,2µM*!,nt
O=C(NNC(=O)c1ccc(Cl)cc1Cl)c1cnccn1,-6%,-8,?,?,-38%
CCOC(=O)N1CCN(S(=O)(=O)c2ccc(C(=O)NNc3nc4c(C)cc(C)cc4s3)cc2)CC1,-16%,-14,20µM*,14µM*,-34%
O=c1c2ccc(Cl)cc2[nH]c(=S)n1CCCN1CCOCC1,5%,-7,?,7.9µM*,-60%
COc1cnc(-c2ccccn2)nc1Oc1ccccc1Cl,-1%,0,13µM*,2.2µM*,-4%
O=C(CCCn1c(=O)[nH]c2ccccc2c1=O)N1CCN(c2ccccc2)CC1,1%,nt,nt,nt,nt
CN1CCN(C(=S)NC(=O)/C=C/c2cccc3ccccc23)CC1,nt,11,3.2µM*,1µM*,-21%
S=C(N/N=C/c1ccc(Cl)cc1)N1CCOCC1,-11%,14,1.8µM*,0.35µM*,-18%
CC1CC(C)(C)NC(=S)N1CC(=O)NCc1ccc2c(c1)OCO2 (centres undefined),-5%,?,-16%,-19%,?
O=C(N/N=C/c1cccn1-c1ccc([N+](=O)[O-])cc1)c1cccnc1,-10%[15.4 µM],-10,10µM*,?,-43%
COc1ccc(NC(C)=O)cc1S(=O)(=O)NC(C)c1ccc(-n2ccnc2)cc1 (centres undefined),3%,?,nt,nt,-15%
CNC(=S)N/N=C/C1=CCC2CC1C2(C)C (centres undefined),-6%,9,2.5µM*,1.3µM*,30%
COC(=O)CCC(=O)NC(=S)Nc1c(C)cccc1C,1%,-3,?,?,8%
COCCNC(=O)[C@H](C)/C=C(\c1cccnc1)C(NC(=O)OCc1ccccc1)c1ccc(C(=O)OC)cc1 (some centres undefined),nt,nt,-3%,25%,nt
Cc1nc(C(=O)NNC(=O)c2ccc(C(F)(F)F)cc2)cs1,8%,-21,?,5µM*,6%
CCOc1cc(NC(=O)c2ccccc2OC)c(OCC)cc1NC(=O)c1ccccc1,12%,4,-16%,27%,1%
CCOc1ccccc1NC(=O)c1nc(S(=O)(=O)Cc2cccc(C)c2)ncc1Cl,-6%,27,2.5µM*,8.9µM*,-35%
